{"source": "PubChem BioAssay AID504692", "about": "(The Scripps Research Institute Molecular Screening Center, 2011)", "note": "The whole screen tested about 340,000 compounds, of which about 2,000 (0.59%) were called active. No stated cut-off is given here; in the data, active means activation mostly above about 9.5% (no sharp cut-off); inactive means mostly below about 7.6%. Many of the other results were omitted from the sample, so actives are more common in it than they were.", "data": [{"target": "5-hydroxytryptamine receptor 5A (Homo sapiens) (UniProt P47898)", "sequence (P47898 whole entry, looked up)": "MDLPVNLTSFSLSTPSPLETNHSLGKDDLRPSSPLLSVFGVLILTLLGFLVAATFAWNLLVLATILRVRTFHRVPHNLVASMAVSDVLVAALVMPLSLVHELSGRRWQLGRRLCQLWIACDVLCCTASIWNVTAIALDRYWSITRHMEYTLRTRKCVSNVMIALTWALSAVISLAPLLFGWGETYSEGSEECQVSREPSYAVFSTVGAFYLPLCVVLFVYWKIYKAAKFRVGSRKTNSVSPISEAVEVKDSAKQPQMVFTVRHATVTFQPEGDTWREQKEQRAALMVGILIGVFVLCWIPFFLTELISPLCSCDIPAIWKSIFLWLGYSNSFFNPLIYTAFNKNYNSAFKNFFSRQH", "test": "activation of human 5-HT5A receptor – cell-based, luminescence, full-deck HTS, counter-screen for OPRM1-OPRD1 heterodimer agonist project, primary screen (AID 504692);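 further: 0% = cells with vehicle only and 100% = reference agonist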", "conditions": "HTR5A agonist assay, at 9.3 µM, active compounds read high", "values": [{"smiles": "CCOC(=O)c1ccccc1NS(=O)(=O)c1c(C)nc2sccn2c1=O", "activation": "-1.95% (inactive)"}, {"smiles": "CCOC(=O)c1c(-c2cccc(C)c2)csc1NC(=O)c1c(-c2ccccc2)noc1C", "activation": "-1.55% (inactive)"}, {"smiles": "COc1ccc(CNc2nccs2)cc1", "activation": "-2.48% (inactive)"}, {"smiles": "CCOc1cc2c(Cl)ncnc2c(OCC)c1OCC", "activation": "2% (inactive)"}, {"smiles": "Cn1c(CN2CCOCC2)nc2cc(NC(=O)c3ccc(Cl)cc3)ccc21", "activation": "9.89% (inactive)"}, {"smiles": "CC1CC(C)CN(CC(=O)N2c3ccccc3CCc3ccccc32)C1", "note": "(stereo unspecified)", "activation": "-4.89% (inactive)"}, {"smiles": "COc1ccc(S(=O)(=O)N2CCC(C(=O)NCCC(=O)NCc3cccc(OC)c3)CC2)cc1", "activation": "-0.19% (inactive)"}, {"smiles": "O=C(OCc1ccc([N+](=O)[O-])cc1)C1CC(=O)N(Cc2ccccc2Cl)C1", "note": "(stereo unspecified)", "activation": "-0.92% (inactive)"}, {"smiles": "Cc1ccccc1CN1CCN(CC(=O)NCc2ccccn2)C1=O", "activation": "16.8% (active)"}, {"smiles": "COc1ccc(S(=O)(=O)Nc2cc(C)on2)cc1NC(C)=O", "activation": "1.04% (inactive)"}, {"smiles": "COc1ccc(C(=O)NC(C)CCc2ccccc2)c(OC)c1", "note": "(stereo unspecified)", "activation": "3.2% (inactive)"}, {"smiles": "O=S(=O)(NCc1cccnc1)c1ccc(Cl)nc1", "activation": "-5.88% (inactive)"}, {"smiles": "COc1ccc2oc(=O)cc(-c3cc4ccccc4o3)c2c1", "activation": "10.7% (active)"}, {"smiles": "COc1ccc(C(=O)NCc2ccc(Cl)cc2)cc1S(=O)(=O)N1CCCC1", "activation": "-0.47% (inactive)"}, {"smiles": "COc1ccc(NC(=O)CSc2nnc(-c3ccccc3F)n2C2CC2)cc1S(N)(=O)=O", "activation": "-5.29% (inactive)"}, {"smiles": "CCN(CC)CCNC(=O)c1ccc(NC(=O)c2cc(-c3ccncc3)nc3ccccc23)cc1", "activation": "2.22% (inactive)"}, {"smiles": "COc1ccc(-c2cc(=O)oc3cc(OCC(=O)N[C@@H](Cc4c[nH]c5ccccc45)C(=O)O)ccc23)cc1", "activation": "-4.61% (inactive)"}, {"smiles": "CN(c1ccccc1)S(=O)(=O)c1cc(C(=O)N2CCN(c3ncccn3)CC2)ccc1Cl", "activation": "15.4% (active)"}, {"smiles": "OC(COCCC12CC3CC(CC(C3)C1)C2)CN1CCCCC1", "note": "(stereo unspecified)", "activation": "3.12% (inactive)"}, {"smiles": "CN(CC(=O)Nc1ccccc1Cl)C(=O)COc1cccc2c1OC(C)(C)C2", "activation": "2.73% (inactive)"}, {"smiles": "CCN1CCN(C(=O)/C=C\\C(=O)O)CC1", "activation": "2.72% (inactive)"}, {"smiles": "Cc1ccc(NC(=O)COc2ccc(/C=C3/NC(=O)NC3=O)cc2)cc1", "activation": "1.1% (inactive)"}, {"smiles": "COc1cccc(-n2c(SCC(=O)NC3CCCCC3)nc3n[nH]c(C)c3c2=N)c1", "activation": "0.63% (inactive)"}, {"smiles": "Cc1ccc(/C([O-])=C(/C(=S)NCc2ccco2)[n+]2ccccc2)cc1[N+](=O)[O-]", "activation": "0.24% (inactive)"}, {"smiles": "CN(CCOc1ccc(Br)cc1)CC(=O)Nc1cccc(S(=O)(=O)NC2=NCCC2)c1", "activation": "12.7% (active)"}, {"smiles": "CCc1ccc(C(=O)OCC(=O)Nc2cccc(S(=O)(=O)NC3=NCCCCC3)c2)cc1", "activation": "7.2% (inactive)"}, {"smiles": "CC1CCCCN1CCCNc1ccc(C(CC(N)=O)NC(=O)c2ccccc2)cc1[N+](=O)[O-]", "note": "(stereo unspecified)", "activation": "-1.92% (inactive)"}, {"smiles": "CCOC(=O)CC(=O)CSc1nc(-c2ccccc2)cc(-c2ccc(Cl)cc2)c1C#N", "activation": "10.7% (active)"}, {"smiles": "CCC(C)C(N=C1NS(=O)(=O)c2ccccc21)C(=O)N1CCC(C)CC1", "note": "(stereo unspecified)", "activation": "-4.84% (inactive)"}, {"smiles": "Cc1ccc2nc(-c3ccncc3)cc(C(=O)Nc3ccc4c(c3)OCCO4)c2c1", "activation": "12.6% (active)"}, {"smiles": "CCOc1ncccc1C(=O)Nc1ccc2c(c1)OCCO2", "activation": "0.83% (inactive)"}, {"smiles": "Cc1cccc2sc(N(CCCN(C)C)C(=O)CCS(=O)(=O)c3ccccc3)nc12", "activation": "23.6% (active)"}, {"smiles": "Cn1c(=O)[nH]c(=O)c2c1nc(N(CCO)Cc1ccccc1)n2Cc1ccccc1Cl", "activation": "-3.62% (inactive)"}, {"smiles": "CCC(C)NC(=O)CCCc1ccccc1", "note": "(stereo unspecified)", "activation": "14.8% (active)"}, {"smiles": "Cc1ccc(C2CCN(C(=S)Nc3cccc(Cl)c3)C2)cc1", "note": "(stereo unspecified)", "activation": "1.97% (inactive)"}, {"smiles": "O=C(COC(=O)c1ccccc1F)Nc1cc(S(=O)(=O)N2CCOCC2)ccc1N1CCCC1", "activation": "-1.44% (inactive)"}, {"smiles": "O=C(c1ccco1)N1CCN(Cc2cccc(C(F)(F)F)c2)CC1", "activation": "4.8% (inactive)"}, {"smiles": "CC(=O)N1CCN(S(=O)(=O)c2c(F)cc(F)c(Cl)c2F)CC1", "activation": "11.6% (active)"}, {"smiles": "COc1cccc(C(=O)NNS(=O)(=O)c2ccc(F)cc2)c1", "activation": "-2.33% (inactive)"}, {"smiles": "COc1ccccc1C(=O)Nc1cccc(C(=O)N2CCOCC2)c1", "activation": "3.58% (inactive)"}, {"smiles": "CC(=O)NCCC(=O)Nc1cc(S(=O)(=O)N2CCOCC2)ccc1N1CCOCC1", "activation": "-0.71% (inactive)"}, {"smiles": "CCn1nc(C(=O)OCC(=O)N2c3ccccc3CC2C)c2ccccc2c1=O", "note": "(stereo unspecified)", "activation": "36.7% (active)"}, {"smiles": "O=C(Nc1ccccc1Cc1ccccc1)c1ccc2c(c1)SC1=NS(=O)(=O)CCN12", "activation": "6.02% (inactive)"}, {"smiles": "Cc1cccc(OCCC(=O)Nc2ccccc2C(N)=O)c1", "activation": "1.89% (inactive)"}, {"smiles": "O=C(COC(=O)CCCNC(=O)c1ccc(Cl)cc1)Nc1cc(Cl)ccc1Cl", "activation": "7.08% (inactive)"}, {"smiles": "Cc1ccc(C)c(NC(=O)CCC(=O)N/N=C2/CC(=O)CC(C)(C)C2)c1", "activation": "0.95% (inactive)"}, {"smiles": "CCCCCCCCCCOC(=O)Cn1c(COc2cccc(OC)c2)[n+](C)c2ccccc21", "activation": "13.7% (active)"}, {"smiles": "CC1C(=O)N(Cc2ccccc2)c2ccccc2N1C(=O)c1ccccc1", "note": "(stereo unspecified)", "activation": "0.41% (inactive)"}, {"smiles": "COc1ccc(Br)cc1S(=O)(=O)N1CCN=C1C", "activation": "2.3% (inactive)"}, {"smiles": "CC(CNS(=O)(=O)c1ccc(Br)cc1)CN(C)C", "note": "(stereo unspecified)", "activation": "0.38% (inactive)"}, {"smiles": "CC(C)(C)n1ncc2c(=O)n(Cc3ccc(Cl)cc3)cnc21", "activation": "3.5% (inactive)"}, {"smiles": "CC1Cc2ccccc2N1C(=O)CSc1nnc(-c2ccc(S(=O)(=O)N3CCCC3)cc2)n1C", "note": "(stereo unspecified)", "activation": "2.27% (inactive)"}, {"smiles": "CCOC(=O)C1CSC(CC(=O)Nc2ccc(OCC)cc2)C(=O)N1", "note": "(stereo unspecified)", "activation": "-5.17% (inactive)"}, {"smiles": "Cc1cc(-c2ccc(C)c(S(=O)(=O)Nc3ccc(S(N)(=O)=O)cc3)c2)on1", "activation": "1.19% (inactive)"}, {"smiles": "COCCCN1C(=O)c2ccc(C(=O)Nc3ccc(OC)cc3OC)cc2C1=O", "activation": "-0.44% (inactive)"}, {"smiles": "CC1CC(C)CN(C(=O)C2CC(=O)N(c3ccc(F)cc3)C2)C1", "note": "(stereo unspecified)", "activation": "5.22% (inactive)"}]}]}
